From PubChem BioAssay (NCI) come the findings set out here.

This is part of a sample that, as a whole, favours compounds with a hit. Of some 83,000 tested, about 20% had one in any assay.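 Cell lines were cultured in 96-well plates, exposed to a single compound concentration, and assessed for percent growth 48 hours later.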 Active and inactive are the calls of the source.

For this test, the system named is BT-549 breast. As to the kind of experiment: NCI-60 one-dose screen, 48 h (100 = growth as untreated, 0 = no growth, -100 = all killed). The note with it: 10 µM unless noted. As for the experimental part: Growth inhibition of the BT-549 human tumor cell line is measured as a screen for anti-cancer activity. Cells are grown in 96 well plates and exposed to the test compound for 48 hours. Compounds are tested at a single concentration, which is 10^-5 M for most compounds. The reported endpoint is percent growth (GI% or GIPRCNT), where numbers from 0 - 100% represent growth inhibition, and numbers from -100% - 0 represent cell death. For example, a value of 40 represents 60% growth inhibition. A value of 0 means no net growth occurred over the course of the experiment. A value of -40 indicates 40% of cells at the beginning of the experiment died by the end of the experiment. A value of -100 means all cells are dead at the end of the experiment.
NCI-60 Human Tumor Cell Lines Screen was performed using the standard one-dose NCI protocol, which is described in more detail at https://dtp.cancer.gov/discovery_development/nci-60/default.htm.
Compounds with GIPRCNT values below 10 were considered active. Activity score was based on GIPRCNT using the following formula: […]
Score is 0 for GIPRCNT values of 100 or above, 50 for GIPRCNT values of 0, and 100 for GIPRCNT values of -100.
On to `COc1cc(-c2ccc3ncnc(NCc4ccccc4)c3c2)cnc1OC`, for which the growth was 57.2% (inactive). For `O=C1/C(=C/C=C/c2ccco2)SC(=S)N1c1ccccc1`, the growth is 65.2% (inactive). As to `COCCNc1ccc2ncc(C#Cc3cncc(C(=O)Nc4ccc(CN5CCN(C)CC5)c(C(F)(F)F)c4)c3)n2n1`, the growth was -36.7% (active).

Regarding `COc1ccc(-c2nc3cccc(O)c3c(=O)n2Cc2ccccc2)cc1COc1ccc(NC(C)=O)cc1`, the growth is 55.4% [3 µM] (inactive). Take `Nc1nc(-c2cccc([N+](=O)[O-])c2)c(N=Nc2ccc(Br)cc2)s1`: the growth is -29.6% (active).

For the molecule `O=C(Nc1nc2ccc([N+](=O)[O-])cc2s1)Nc1ccccc1Br`, the growth is 71.7% (inactive). On to `COc1cc(OC)c(S(N)(=O)=O)cc1C(C)=O`, for which the growth is 115% (inactive). Under `CC(C)(C)CC(C)(C)n1nnnc1C(Nc1nccs1)c1cc2cccc3ccc4cccc1c4c32` (stereo not given) stands 91.6% (inactive). For `Cc1ccc(CSc2nc(-c3ccc(Cl)cc3)c(C#N)c(N3CCOCC3)n2)cc1`, the growth is 115% (inactive). On to `Cn1ccnc1C(=O)/C=C/c1ccc(CNC(=O)c2ccc(F)cc2)cc1`, for which the growth is 43.2% (inactive).

For `NC(N)=Nc1ccc(Oc2cccc(NC(N)=Nc3ccc(Br)cc3)c2)cn1`, the growth is 99.2% (inactive). Turning to `Nc1nc(N)c2c(n1)NC(c1ccc(Cl)cc1)CC(c1ccc(Nc3nc(NCCO)nc(N4CCOCC4)n3)cc1)=N2` (stereo not given), the growth is 71% (inactive). With `Cn1cc(-c2nnc(N)nc2-c2c[nH]c3ccc(F)cc23)c2cc(F)ccc21`, the growth is 71.2% (inactive). In the case of `Cc1ccc2sc3c(c2c1)OC(N)=C(C#N)C3c1ccc(Cl)cc1` (stereo not given), the growth was 26.3% (inactive). With `COc1cccc(N2CCN(c3ncnc4c3[nH]c3ccc(F)cc34)C[C@H]2C)c1`, the growth is -3.9% (active). Under `O=C(Nc1ccc(Br)cc1)Nc1nc2ccc([N+](=O)[O-])cc2s1` stands -21.5% (active); under `O=C1CCCc2nc(Nc3ccc(S(=O)(=O)Nc4ccc([N+](=O)[O-])cc4)cc3)ncc21`, 117% (inactive); under `O=S(=O)(NC1c2ccccc2C[C@H]1O)c1ccc(Cl)cc1Cl` (stereo not given in full), 126% (inactive). Consider `CCC(NC(c1cc2cccc3ccc4cccc1c4c32)c1nnnn1C(C)(C)C)C1CCCCC1` (stereo not given), for which the growth was 50.5% (inactive). Take `Cc1nn(-c2ccccc2)c2ncnc(N/N=C/c3ccccc3O)c12`: the growth is 25.6% (inactive). As for `N#Cc1cn(Cc2ccc(Cl)cc2Cl)c(C(=O)c2ccc(Br)cc2)c1N`, the growth is 108% (inactive). Turning to `CC(C)(C)c1ccc(-c2nnc(-c3nc4ccccc4nc3Cl)o2)cc1`, the growth is 104% (inactive).

`C=C(C=O)[C@@H]1CC[C@]2(C)[C@H](C(=O)C=C3[C@H]4C[C@](C)(C(=O)OC)CC[C@]4(C)CC[C@]32C)[C@@]1(C)CCC#N`: the growth is 13.8% (inactive). Take `CS(=O)(=O)Nc1cc(-c2ccc3ncc(C#N)c(N[C@H](CO)c4ccccc4)c3c2)cnc1Cl`: the growth was 33.9% (inactive). For `COc1ccccc1NC1=C(Cl)C(=O)c2nc(C)ccc2C1=O`, the growth is 83.5% (inactive). Under `CCOc1ccccc1NC1=C(Cl)C(=O)c2nc(C)ccc2C1=O` stands 44.4% (inactive). Turning to `CCn1c2ccccc2c2cc(-n3nncc3-c3ccccc3)ccc21`, the growth was 80.5% (inactive). With `CC1(COc2ccc3ncc(C#Cc4cncc(C(=O)Nc5cccc(C(F)(F)F)c5)c4)n3n2)COC1`, the growth is 128% (inactive). `CCOC(=O)c1c(Nc2ccccc2)nn2c(-c3cccs3)ccnc12`: the growth is 109% (inactive). Consider `Cc1ccc(C(=O)NN2C(=O)/C(=C/C=C/c3ccco3)SC2=S)cc1`, for which the growth is 137% (inactive). Take `COc1cc2nc(Cl)nc(Nc3cccc(C4=Nc5c(N)nc(N)nc5NC(c5ccc6c(c5)OCO6)C4)c3)c2cc1OC` (stereo not given): the growth was 76.8% (inactive). With `CCNC(=O)N1CCc2cc(OC)c(OCCc3ccc(OC)cc3)cc2C1c1ccc(Cl)cc1C` (stereo not given), the growth was -1.91% (active). On to `COc1ccc(OC)c(-c2nc(SCC(=O)c3ccc(Br)cc3)nc(Nc3ccc(S(N)(=O)=O)cc3)c2C#N)c1`, for which the growth was 49.4% (inactive). Consider `CCOC(=O)c1c(Nc2ccccc2)nn2c(-c3ccccc3)ccnc12`, for which the growth was 145% (inactive).

In the case of `O=S(=O)(NCCCNc1nccc(-c2[nH]c(-c3ccccc3)nc2-c2ccc(Cl)c(O)c2)n1)c1cccc2ccccc12`, the growth is 46% (inactive).

With `CS(=O)(=O)Nc1cc(-c2ccc3ncc(C#N)c(NCc4cccc(F)c4)c3c2)cnc1Cl`, the growth is -17.4% (active). Under `NC(N)=Nc1ccc(Oc2cccc(Oc3ccc(Cl)c(C(F)(F)F)c3)c2)cn1` stands 73.9% (inactive); under `COc1ccc(C2CC(c3cccc(Nc4nc(Cl)nc5cc(OC)c(OC)cc45)c3)=Nc3c(N)nc(N)nc3N2)cc1` (stereo not given), 81.4% (inactive); under `NC(N)=Nc1ccc(Oc2cccc(Nc3ccc(Cl)cc3)c2)cn1`, 65.7% (inactive).

On to `NC(N)=Nc1ccc(Nc2cccc(Oc3ccc(Cl)c(C(F)(F)F)c3)c2)cn1`, for which the growth is 76.2% (inactive).
